Data on 37 compounds can be found in PubChem BioAssay (Tox21).

Inconclusive results are not listed. Entries that show only a call come without a potency. Values without a mark were called inactive. Active and inactive are the calls of the source. Calls follow the shape of the dose curve; as a rule, active = well fitted inhibition curve with a large enough effect in the signal ratio in the repeat runs (not every such curve was filed as active); inconclusive = weak or mixed curves, or effect the other way; inactive = no such curve, though single readings can be large or run the other way; the % refers to the signal ratio.
Potency is read from the fitted curve at half-maximal effect.

Chain of Glucocorticoid receptor (Homo sapiens) (P04150 whole entry, looked up): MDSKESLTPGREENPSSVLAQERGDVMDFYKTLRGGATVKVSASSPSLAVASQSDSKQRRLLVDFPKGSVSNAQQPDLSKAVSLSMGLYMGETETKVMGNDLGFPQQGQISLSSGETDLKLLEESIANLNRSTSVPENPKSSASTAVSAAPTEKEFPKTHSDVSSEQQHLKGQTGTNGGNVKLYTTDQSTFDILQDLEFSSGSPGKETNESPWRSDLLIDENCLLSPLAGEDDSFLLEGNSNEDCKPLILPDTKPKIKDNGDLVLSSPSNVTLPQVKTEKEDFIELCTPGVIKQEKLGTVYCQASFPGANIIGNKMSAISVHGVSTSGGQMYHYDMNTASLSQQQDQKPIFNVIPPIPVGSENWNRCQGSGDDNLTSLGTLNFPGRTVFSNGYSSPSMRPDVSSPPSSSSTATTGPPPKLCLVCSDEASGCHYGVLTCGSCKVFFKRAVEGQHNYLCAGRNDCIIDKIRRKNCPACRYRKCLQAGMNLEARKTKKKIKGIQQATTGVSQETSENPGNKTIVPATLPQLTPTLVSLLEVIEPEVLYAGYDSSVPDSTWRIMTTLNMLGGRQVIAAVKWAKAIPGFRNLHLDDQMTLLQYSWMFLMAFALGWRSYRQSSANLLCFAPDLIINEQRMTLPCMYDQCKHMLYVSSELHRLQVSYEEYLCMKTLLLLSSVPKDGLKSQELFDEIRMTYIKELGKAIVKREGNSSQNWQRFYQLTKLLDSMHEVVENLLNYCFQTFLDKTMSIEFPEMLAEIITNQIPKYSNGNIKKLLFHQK

In this assay the target is Glucocorticoid receptor (Homo sapiens) (UniProt P04150). The assay is described as follows: qHTS assay to identify small molecule antagonists of the glucocorticoid receptor (GR) signaling pathway (AID 720692). The conditions noted are these: GR-bla HeLa, beta-lactamase FRET ratio, dexamethasone-stimulated, 18 h; series mostly up to 58.5 µM. In outline:
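GR-bla HeLa cells carrying a GRE-driven beta-lactamase reporter received compound after 4 h plating, then dexamethasone (5 nM final). After 18 h at 37C, the FRET substrate was loaded for 2 h at room temperature and fluorescence read.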
For orientation: Quantitative high-throughput screening tests each substance at several concentrations.
Regarding `C[C@H](N)C(=O)c1ccccc1`, the Potency result is “inactive”.

For `Cc1ccc2c(c1)C1CN(C)CCC1N2` (configuration not stated), the Potency result is “inactive”. The same measure, in the same setting: the value for `COc1ccc2c(C(=O)c3ccc(Cl)cc3)c(C)n(CC(=O)O)c2c1` was “inactive”. Consider `CNC(=O)O/N=C(/CSC)C(C)(C)C`, for which the Potency result is “inactive”. Still for that read-out and setting: with `C=CC(=O)OCCN(C)C` the entry was “inactive”; with `CCN[C@H](C)Cc1cccc(C(F)(F)F)c1`, “inactive”; with `CCNc1nc(NCC)nc(SC)n1`, “inactive”.

Take `CC(C)[N+](C)(CCC(C(N)=O)(c1ccccc1)c1ccccc1)C(C)C`: the Potency result was “inactive”. As for `CCOC(=O)NC(C)(C)Cc1ccc(Cl)cc1`, the Potency entry is “inactive”. Same read-out and setting: the value for `S=C=S` was “inactive”; that for `O=c1[nH]oc2c1CCNC2` was “inactive”; that for `C=C(Cl)CCl` was “inactive”. Still for that read-out and setting: with `COC(=O)c1ccc(CBr)cc1` the entry was “inactive”.

In the case of `OP(O)c1ccccc1`, the Potency entry is “inactive”. The same measure, in the same setting: the value for `CC(Cc1ccccc1)NCCn1cnc2c1c(=O)n(C)c(=O)n2C` (configuration not stated) was “inactive”; that for `C=CC=O` was “inactive”. Still for that read-out and setting: the value for `[P]#[In]` was “inactive”; that for `CN=CNc1ccc(C)cc1C` was “inactive”.

For the compound `CCC1(CC)C(=O)C=CNC1=O`, the Potency entry was “inactive”. For `CCC(=O)OC1(c2ccccc2)CCN(C)CC1`, the Potency result was “inactive”.

As to `Brc1c(Br)c(Br)c(Br)c(Br)c1Br`, the activity change, negative = inhibition is 4.46% [at 7.04 µM].

As to `C[C@H](CN1CCOCC1)C(C(=O)N1CCCC1)(c1ccccc1)c1ccccc1`, the Potency result is “inactive”. `Clc1cc2c(cc1Cl)Oc1cc(Cl)c(Cl)cc1O2`: the activity change, negative = inhibition is -20.7% [at 0.284 µM].

As to `CC#Cc1cc(C)nc(Nc2ccccc2)n1`, the Potency is 54.9 µM (active).

Take `C=CC1(C)OC(=O)N(c2cc(Cl)cc(Cl)c2)C1=O` (configuration not stated): the Potency entry is “inactive”. On the same count and under the same terms, the value for `COc1ccc(C=O)cc1O` was “inactive”; that for `CCC1(c2cccc(O)c2)CCCCN(C)C1` (configuration not stated) was “inactive”. Regarding `Oc1ccc(Cc2ccc(O)cc2)cc1`, the Potency result was “inactive”. The same measure, in the same setting: with `ClCOCCl` the entry was “inactive”; with `[O-][Br+2]([O-])O`, “inactive”.

Regarding `O=P(O)(O)CN(CP(=O)(O)O)CP(=O)(O)O`, the Potency result is “inactive”. Same read-out and setting: the value for `ClC1=C(Cl)C2(Cl)C(CBr)CC1(Cl)C2(Cl)Cl` (configuration not stated) was “inactive”. Still for that read-out and setting: with `COc1cc(CCN)cc(OC)c1OC` the entry was “inactive”; with `N#CN`, “inactive”; with `COc1cccc([C@@]2(O)CCCC[C@@H]2CN(C)C)c1`, “inactive”.

Turning to `CC[C@H](O)C(C[C@H](C)N(C)C)(c1ccccc1)c1ccccc1`, the Potency entry is “inactive”. On the same count and under the same terms, with `CCOC(=O)Nc1cccc(OC(=O)Nc2ccccc2)c1` the entry was “inactive”.
